This excerpt belongs to a sample that is enriched for hits.
Tg IFNy HTS = T. gondii growth inhibition with IFN-gamma, primary screen, cell-based; Toxoplasma gondii growth in IFN-gamma-treated host cells; active compounds read low; activity change, negative = inhibition, % (test concentration not listed); hit rate 3.8% among 69,000; AID 1259416, 2018; in the data active means activity change below about -70%, passing the limit was not always enough;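 further: host cells are HeLa cells infected with Toxoplasma gondii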
Active calls of the source: *; ! = a repeat was not active.

SMILES	Tg IFNy HTS
CCc1nc(C)cc(-c2cccc3cccnc23)n1	0.8
COc1cc(CNC(=O)C2(C)CCN(C(=O)c3cccc(F)c3)CC2)cc(OC)c1	3.9
Cc1noc([C@H]2C[C@@H]3OCC[C@@H]3N(Cc3ccoc3)C2)n1	-1.9
COc1ccc(-c2nc3c(s2)CN(C(=O)Nc2cc(C)cc(C)c2)CC3)cc1	-30.9
Cc1ccc(-c2nc(CCNC(=O)c3cccc(C(F)(F)F)c3)cs2)cc1	463.1
Cc1ccc2c(c1)cc(S(=O)(=O)c1ccccc1)c(=O)n2CC(=O)NC1CCCCC1	15.6
Cc1oc(-c2ccccc2Cl)nc1Cn1c(=O)cc(C(=O)N2CCCCC2)c2ccccc21	-7.0
COc1ccc(S(=O)(=O)N2CCC(c3nc(C(=O)N(C)C)c(C)o3)CC2)cc1Cl	-32.4
Cc1cc(C)cc(S(=O)(=O)N2CCC(c3nc(C(=O)N(C)C)c(C)o3)CC2)c1	17.3
COc1ccc(-c2ccc(=O)[nH]n2)cc1	-114.9*
Cc1cc(C)n(CCCC(=O)N2CC3(CCNCC3)CC2C(=O)O)n1 (centres undefined)	-7.9
CCOc1ccc(CNCc2cccs2)cc1OCC	2.8
CN(C)CC/C=C1/c2ccccc2COc2ccccc21	16.0
Cc1cccc(N2CCN(Cc3nncn3C)CC2)c1C	-3.7
NC(=O)c1csc(-c2cccc3ccnn23)n1	-97.6*
COc1ccc(C)cc1S(=O)(=O)N1CCC2(CCCO2)CC1	-21.9
CCc1cn[nH]c1C1CCCN(C(=O)c2n[nH]c3ccc(C)cc23)C1 (centres undefined)	32.1
CN1CC2(CCN(CCSc3ccccc3)C2)OC1=O (centres undefined)	7.9
Nc1nc(N)c2c(OCc3ccc(C(F)(F)F)cc3)cccc2n1	-73.5*
O=C(Cn1ncc2ccccc2c1=O)Nc1ccc2c(c1)CN(Cc1ccccc1)C2	2.1
O=C(Nc1ccc2c(c1)CN(Cc1ccccc1)C2)c1nc2ncccn2n1	-77.5*
Cc1cccnc1CC(C)NC(=O)c1ccc(Cn2cnnn2)cc1 (centres undefined)	-18.3
CCN(CC)S(=O)(=O)c1ccc2c(c1)cc(C(=O)NCC1CCN(Cc3ccc(C)cc3)C1)n2C (centres undefined)	-95.8*
COCCN1CCN(C(=O)c2ccno2)Cc2ccc(C)nc21	-3.9
CCn1c(SCc2nnc(-c3ccc(OC)c(OC)c3)o2)nc2ccccc2c1=O	4.7
SMILES	Tg IFNy HTS
Clc1ccccc1-c1nc(NCCCN2CCN(c3ccccc3)CC2)c2ccccc2n1	-45.9
CCOc1ccc(CCNC(=O)c2nc(N3CCC(C)CC3)c3ccccc3n2)cc1OCC	-98.3*
COc1ccccc1OCC(=O)N1CCC[C@]2(C[C@@H](OC)CO2)C1	4.3
N#CCCC1(CCC#N)c2ccccc2-c2ccccc21	-25.7
COc1cccc(-c2nc3c(s2)CN(C(=O)Nc2ccc(Br)cc2)CC3)c1	-35.8
COc1ccc(-n2cccn2)c(CN2CCC(n3nc(C)cc3C)C2)c1 (centres undefined)	-4.6
CC(C)C(C)NC(=O)c1ncn2c1CN(CC1CC1)S(=O)(=O)c1ccccc1-2 (centres undefined)	-12.8
N#Cc1cc2c(cc1C#N)N1CCCc3cccc(c31)O2	-91.9*
COc1ccc(O)c(-c2nc3c(C(C)(C)C)cc(C(C)(C)C)c(O)c3o2)c1	-119.4*
COc1ccc2[nH]c(C(=O)N3CCc4c(nc[nH]c4=O)C3)c(C)c2c1	4.4
Nc1cc(-c2cccs2)nn1-c1ccc(F)cc1	111.2
CN(C)CCN1CCCC12CCCN(C(=O)C1CCCO1)C2 (centres undefined)	0.1
Cc1c(-c2n[nH]c(=S)n2-c2ccccc2)sc2nc3n(c(=O)c12)CCC3	14.7
COc1ccc(OC)c(C(C)NC(=O)CCn2ccc3ccncc32)c1 (centres undefined)	-40.9
COC1C2CCC1N(S(=O)(=O)c1cccs1)C2 (centres undefined)	-76.6*
O=C(CCc1ccccc1)N1CCCC(Cn2cc(-c3cccnc3)nn2)C1 (centres undefined)	-1.8
Cc1ccc(C2=NC3(CCN(CC(=O)Nc4cc(F)ccc4F)CC3)NC2=O)cc1C	92.2
CCOc1ccc(NC(=O)N2CCc3nc(-c4cccc(OC)c4)sc3C2)cc1	16.7
CC(C)(C)c1ccc(C(=O)/C=c2\[nH]c(=O)/c(=C\c3cccs3)s2)cc1	-102.3*
C=CC(=O)Nc1cc(Nc2nccc(-c3cn(C)c4ccccc34)n2)c(OC)cc1N(C)CCN(C)C	-74.0*
CC(=O)N1CC2(CCN(S(=O)(=O)C3CC3)CC2)C2(CCN(C)C2=O)C1 (centres undefined)	2.9
CC(=O)NCCc1csc(-c2ccc(F)cc2)n1	38.9
OC(CNCCNc1ncccc1C(F)(F)F)Cn1ccc2ccccc21 (centres undefined)	-82.2*
CSc1ccc(C2c3[nH]c4ccccc4c3CCN2C(=O)c2ccccc2)cc1 (centres undefined)	-87.8*
O=C(O)CCC(=O)N1CCC2(CC(=O)N(c3cncnc3)C2)C1 (centres undefined)	2.0
SMILES	Tg IFNy HTS
COc1ccc(CNc2nc(SCc3ccc(F)cc3)nc3ccccc23)cc1	-69.9
Cc1nn(C)c(Cl)c1CN(C)CC(C)N1CCOCC1 (centres undefined)	2.8
CCCCC[C@H](O)/C=C/[C@H]1[C@H](O)CC(=O)[C@@H]1CCCCCCC(=O)O	13.6
COC(=O)c1c(NCCc2cccs2)c2ccc(F)cc2[nH]c1=O	-36.2
CCn1ccnc1CN1CCCC(c2cncc(-c3cccc(Cl)c3)n2)C1 (centres undefined)	-109.7*
C=CCN1C(=S)O/C(=C2\C=Cc3cc(C)ccc3N2CC)C1=S	-38.9
COCCN1C(=O)N(Cc2ccccc2)C2(CCN(Cc3ccc4c(c3)CCO4)CC2)C1=O	13.5
Cc1cc(Br)ccc1NC(=O)Cn1ncc2c(N3CCC(C)CC3)ncnc21	-48.1
CCC(C)N(Cc1cccnc1)C(=O)c1cccc(NC(=O)c2ccoc2C)c1 (centres undefined)	-19.4
CSc1cccc(CN(C)C(=O)c2cccnn2)c1	-42.5
Cc1cc(C)n(Cc2nc(-c3ccc(NC(=O)Cc4ccccc4F)cc3)oc2C)n1	-7.9
COc1ccc(C[C@H]2CN(C)CC[C@H]2OCC2CC2)cc1	97.9
COCCCNC(=O)c1nc(-c2ccc(Cl)cc2)n2c1CCCCC2	-49.6
CO[C@H]1CN(C)C(=O)c2cc(NC(=O)c3ccc(Oc4ccccc4)cc3)ccc2OC[C@H](C)NC[C@@H]1C	-91.9*
O=C(c1ccc(OCCN2CCCCC2)cc1)c1c(-c2ccc(O)cc2)sc2cc(O)ccc12	-16.9
OC(CCCc1ccccc1)(c1ccc(Cl)cc1)c1ccc(Cl)cc1	-80.0*
C=CCN(Cc1ccccc1OC)C(=O)c1ccc2n[nH]nc2c1	107.4
Cc1ccc(-c2ccc(S(N)(=O)=O)s2)c(-n2cccn2)c1	5.9
CCOc1ccc(CC(=O)NCCc2sc(-c3cccc(F)c3)nc2C)cc1	-44.2
CC(O)C1C(=O)N2C(C(=O)O)=C(C3CCCO3)SC12 (centres undefined)	14.5
CCn1c(CC2CCNCC2)nn(Cc2csc(C)n2)c1=O	8.9
Nc1ccc(-c2ccc(S(=O)(=O)c3cccc(N)c3)cc2N)cc1	51.3
Cc1ccc(-c2cc(C(F)(F)F)nn2-c2ccc(S(N)(=O)=O)cc2)cc1	-63.1
